# From ChEMBL document CHEMBL1157539, “Thousands of chemical starting points for antimalarial lead identification” (Nature, 2010)
# Assays:
# Format in all cases: functional
# [1] = tested on: Plasmodium falciparum; experiment: GSK_TCMDC: Inhibition of Plasmodium falciparum 3D7 in whole red blood cells, using parasite LDH activity as an index of growth. Test compounds present at 2uM
# [2] = tested on: Plasmodium falciparum; experiment: GSK_TCMDC: Inhibition of Plasmodium falciparum Dd2 in whole red blood cells, using parasite LDH activity as an index of growth. Test compounds present at 2uM
# [3] = tested on: HepG2; experiment: GSK_TCMDC: Percent inhibition of human HepG2 cell line. Test compounds present at 10uM.
SMILES,Inhibition [1] [%],Inhibition [2] [%],Inhibition [3] [%]
COc1ccc(CNc2nccc3ccc(-c4ccc(N)nc4)cc23)cc1.O=C(O)C(F)(F)F,93,49,7
CNCCNCc1ccc(-c2ccc(-c3nc4cc(C(F)(F)F)ccc4[nH]3)cc2)cc1.O=C(O)C(F)(F)F,99,92,28
COc1ccc(CNCC(C)(C)c2nc(-c3ccc(Cl)c(O)c3)c(-c3ccncc3)[nH]2)cc1.Cl,100,99,76
CC(=O)Nc1nc(C(=O)Nc2cccc(-c3ccc(-c4nc5cc(F)ccc5[nH]4)cc3)c2)cs1,100,32,54
C=CCc1ccccc1OCC(O)CN(C1CCCCC1)C1CCCCC1.Cl (stereo not given),93,84,50
COCCN1CCC(N(Cc2ccc(-c3ccc(OC(F)(F)F)cc3)cc2)C(=O)Cn2c(CCc3cccc(F)c3F)cc(=O)c3ccccc32)CC1.O=C(O)C(O)C(O)C(=O)O,96,92,100
Cc1ccc(-n2c(Sc3ncnc4sccc34)nnc2N2CCCC2)cc1,99,100,0
N=C(N)NC(=O)Nc1cc(F)c(Cl)c(Br)c1,100,50,0
Cc1nc2ccc3ccc(CNc4ccc5c(c4)CN([C@@H](CCC(=O)O)C(=O)O)C5=O)cc3c2c(=O)[nH]1 [OSI-7904],94,95,41
CCCNCc1ccc(-c2ccc(CN(CCOC)C(=O)CCc3ccc(OC)cc3)cc2)nc1.O=C(O)C(F)(F)F,98,29,11
CCOC(=O)c1c(C)n(-c2ccc(Cl)cc2)c2ccc(OC(=O)C=Cc3ccccc3)cc12,99,92,3
COc1ccc(NC(=O)c2cccc(Br)c2)cc1N1CCN(CCCCCCCN2CCN(c3cc(NC(=O)c4cccc(Br)c4)ccc3OC)CC2)CC1.Cl,99,93,97
O=C(Nc1ccc(N2CCNCC2)cc1)c1ccn2ncc(-c3cccc(Cl)c3)c2n1,96,53,79
O=C(O)C(F)(F)F.OCC1CCN(Cc2ccc(-c3cccc(-c4nc5ccccc5[nH]4)c3)cc2)CC1,100,6,21
CCCCc1ccc(-c2c(N)nc(N)nc2CC)cc1,95,0,63
CN1CCC(C(=O)N(Cc2ccc(-c3ccc(CNCCc4ccc(S(C)(=O)=O)cc4)cn3)cc2)Cc2cccc(F)c2)CC1.O=C(O)C(F)(F)F,98,90,10
Cn1c(NC(=O)C2CCC(CNC(=O)c3ccc(O)c(-c4cccc([N+](=O)[O-])c4)c3)CC2)nc2ccccc21 (stereo not given),95,97,6
Cc1ccc(NC(=O)c2ccc3ncccc3c2)cc1OC1CCN(Cc2ccc(F)cc2)C1.O=C(O)C(F)(F)F (stereo not given),83,28,11
CCN(CC)CCNC(=O)c1ccc(N/C=C2\C(=O)Nc3ccc(S(=O)(=O)Cc4c(Cl)cccc4Cl)cc32)cc1,100,56,25
COc1cccc(Nc2c(C(N)=O)cnc3ccc(-c4ccc([S+](C)[O-])cc4)cc23)c1.O=C(O)C(F)(F)F (stereo not given),96,100,0
